Compound activity (PubChem BioAssay)
Pf Dd2 inh: qHTS Primary assay for Inhibitors of Plasmodium falciparum Dd2 growth in vitro; P. falciparum Dd2 growth, SYBR Green, 72 h; Potency, µM (series often up to 28.9 µM), for inactives: at the highest dose activity, negative = inhibition, hits mostly inhibitors; 4.3% of 120,000 active; active = well fitted inhibition curve with a large enough effect;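 also: plate controls were DMSO vehicle for no effect and reference drug for full effect; nearly all actives have a fitted effect of over 65% in size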
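Infected erythrocytes (Dd2, 0.3% parasitemia, 2.5% hematocrit final) are added to compound in RPMI-1640/Albumax II medium, grown 72 h at 37C in low oxygen, then lysed with saponin/Triton-X containing SYBR Green and read by fluorescence.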
The depositor's hits bear a star; [ ] = dose if it differs, or a comment. The full list was thinned out, with hits kept by preference. Potency is read from the fitted curve at half-maximal effect.

CCC(Oc1ccccc1)C(=O)Nc1cccc(OCc2cc(=O)n3cccc(C)c3n2)c1 (stereo not given) was read as Pf Dd2 inh inactive.
`O=C(NCCn1ccn2nc(-c3ccc(F)cc3)cc2c1=O)c1c(F)cccc1F` gave Pf Dd2 inh inactive.
Screening CCC(C)NC(=O)C(NC(=O)c1ccc(C)cc1)C1CCN(C(=O)c2ccc(F)cc2)CC1 (stereo not given) returned Pf Dd2 inh inactive.
`Cc1ccc(CN2C(=O)[C@@H]3C[C@@H](O)CN3C3(CN(CCC(C)C)C3)C2=O)o1` gave Pf Dd2 inh 11µM*.
`O=C(CCc1ccccc1)N(Cc1cccnc1)c1nc2c(F)cccc2s1` gave Pf Dd2 inh inactive.
Screening COCCn1nc2n(c1=O)CCN(Cc1sccc1C)CC2 returned Pf Dd2 inh 27%.
CN1C(=O)c2ccccc2Sc2ccc(NC(=O)c3ccccc3F)cc21 was read as Pf Dd2 inh -4%.
For c1ccc(Nc2cc3c(cn2)CN(Cc2ncc[nH]2)CCN3)cc1 the results were Pf Dd2 inh 7%[44.1 µM].
Screening COc1cccc(CN2CCc3nc(C4CC4)nc(-c4ccc(O)cc4)c3C2)c1 returned Pf Dd2 inh inactive.
Cc1n[nH]c(C)c1CCC(=O)NCC1CCN(c2cc(-c3ccccc3)[nH]n2)CC1 was read as Pf Dd2 inh inactive.
For COCCNC(=O)C(NC(=O)c1ccccc1C)C1CCN(C(=O)c2ccccc2F)CC1 (stereo not given) the results were Pf Dd2 inh 9%.
Screening COCCOc1cc(C)c2c(c1C)C[C@H](C(C)C(=O)NC(C)(C)C)CC2 (stereo not given in full) returned Pf Dd2 inh -5%[44.1 µM].
Screening O=C(NCCCN1CCCc2ccccc21)C1Cn2cccc2C(=O)N1Cc1cccnc1 (stereo not given) returned Pf Dd2 inh 8.9µM*.
`CCN(Cc1ccccc1)S(=O)(=O)c1cc(Br)cc2c1N(C(=O)C1CC1)CC2` gave Pf Dd2 inh 7.9µM*.
Screening CN1C[C@@H](NC(=O)Nc2ccc(F)cc2)C[C@H]1c1nc(-c2ccccn2)no1 returned Pf Dd2 inh -14%[44.1 µM].
COc1cc(NC(=O)CSc2nc3ccccc3nc2Cc2ccc(Cl)cc2)cc(OC)c1 was read as Pf Dd2 inh 8%.
For CCc1ccc(CNC(=O)CN2C(=O)NC3(CCCCC3)C2=O)cc1 the results were Pf Dd2 inh -17%.
Screening OCCC1CN(c2cc(C(F)(F)F)ccn2)CCN1CC1CCCCC1 (stereo not given) returned Pf Dd2 inh 13µM*.
For Cc1ccccc1C(=O)N(C)Cc1cccc(C(F)(F)F)c1 the results were Pf Dd2 inh 14µM*.
Cc1nn(CC(=O)N2CCN(c3ccccc3F)CC2)c(=O)c2nc(C(C)C)sc12 was read as Pf Dd2 inh -21%.
`O=C(O)CCC(=O)N1CCC2(CC1)CC(c1cccnc1)=NO2` gave Pf Dd2 inh 6%.
Screening Cn1c(C(=O)NCCN2CCOCC2)nc2nc(-c3ccccc3)c(Cl)cc21 returned Pf Dd2 inh inactive.
Screening CCCc1noc(-c2ccn3c(CNC(=O)c4ccccc4F)nnc3c2)n1 returned Pf Dd2 inh inactive.
O=C(Nc1cccc(C(F)(F)F)c1)c1cnc2c(c1)N(Cc1ccccc1)CCC2 was read as Pf Dd2 inh -18%[44.1 µM].
Screening Cc1nn2c(c1-c1ccccc1Oc1ccccc1)N(Cc1cccc(C#N)c1)CCC2 returned Pf Dd2 inh -9%[44.1 µM].
`Cc1ccc(Nc2c(-c3ccsc3)nc3cccc(C)n23)cc1` gave Pf Dd2 inh -1%.
For O=C(CC1CCOC2(CCN(Cc3cccc(F)c3)CC2)C1)NCc1ccncc1 (stereo not given) the results were Pf Dd2 inh inactive.
Screening COc1ccc(C(=O)N[C@@H]2CN(c3ncccn3)C[C@H]2CN(C)C)cc1OC returned Pf Dd2 inh 22%.
For CC(C)CCN1CC2(CCCN(C(=O)CN3C(=O)CN(C)C3=O)C2)CCC1=O (stereo not given) the results were Pf Dd2 inh 8%.
O=C1COc2cc(C(=O)NC3CC(c4nnc(CO)n4C4CC4)C3)ccc2N1 (stereo not given) was read as Pf Dd2 inh 6.3µM*.
NC(=O)CN1CCC(C(=O)NCc2cn3cccnc3n2)CC1 was read as Pf Dd2 inh 3%.
`COc1ccccc1-c1cnc(Nc2cncnc2)c2c1CCO2` gave Pf Dd2 inh inactive.
For CN1CCC(N2C[C@@H]3C[C@H]2C(=O)N(Cc2ccc(OC(F)(F)F)cc2)c2ccccc2O3)CC1 the results were Pf Dd2 inh 10µM*.
Screening Cc1nn(C)c(C)c1C(=O)N1CCCn2ccnc2C1c1ccccc1 (stereo not given) returned Pf Dd2 inh 21%.
Cc1ccc(Cl)cc1N1CCN(C(=O)c2ccc(CS(=O)(=O)c3ccccc3C)o2)CC1 was read as Pf Dd2 inh -21%.
For Cc1ccc(F)cc1S(=O)(=O)N(C)CC1CCOCC1 the results were Pf Dd2 inh 14%.
Screening CCOc1ccc(NC(=O)c2c(NC(=O)c3cccc(C)c3)sc3c2CCC3)cc1 returned Pf Dd2 inh 13%.
For O=C(Nc1ccc([C@@H](O)[C@H]2COCC(=O)N2Cc2ccc(F)cc2)cc1)c1ccccc1 the results were Pf Dd2 inh inactive.
`COc1ccc(-c2nc3c(c(=O)[nH]2)CCN(C(=O)Nc2ccc4c(c2)CCC4)C3)cc1` gave Pf Dd2 inh inactive.
Screening COc1ccc(NC(=O)c2cnn(-c3ccc(F)cc3F)c2C2CCN(C(=O)OC(C)(C)C)CC2)cc1Cl returned Pf Dd2 inh 7.9µM*.
For Cc1ccc(C)c(CN2C(=O)c3ccccc3S(=O)c3ccc(C(=O)NCc4ccccc4Cl)cc32)c1 (stereo not given) the results were Pf Dd2 inh -7%.
CC(C)CN1C(=O)c2ccccc2C(C(=O)Nc2ccccn2)C12CCCC2 (stereo not given) was read as Pf Dd2 inh 14µM*.
For COc1ccc(-c2ccc3c(N)c(C(=O)Nc4cccc(C)c4)sc3n2)cc1 the results were Pf Dd2 inh -13%.
Screening O=C(c1ccccc1F)N1CCC2(CC1)COc1ccccc1NC2=O returned Pf Dd2 inh 5%.
For CC1=C[C@@H](CNC(=O)c2ccco2)[C@H](C(C)C)C[C@H]1CC(=O)N(C)Cc1ccccc1 the results were Pf Dd2 inh -8%[44.1 µM].
`COc1ccccc1Nc1ncc2c(n1)CN(C(=O)c1ccnn1C)CCN2` gave Pf Dd2 inh 3%[44.1 µM].
Screening COc1ccc(C2(C(=O)NCCC3CCN(C(=O)Nc4ccc(C)cc4)CC3)CC2)cc1 returned Pf Dd2 inh -3%.
`OC1(CN2CCN(CCc3ccccn3)CC2)CCCNC1` (stereo not given) gave Pf Dd2 inh -3%.
`CCC1(C(=O)NCc2ccc(OC(C)C)cc2)CCCCC(=O)N1` (stereo not given) gave Pf Dd2 inh -9%.
COc1ccc(-c2cc(-c3ccc(OC)nc3)cn3cncc23)cc1 was read as Pf Dd2 inh 2.5µM*.
COCCN1C(=O)[C@@H]2C[C@@H](CN2C(C)C)Oc2ccccc21 was read as Pf Dd2 inh -34%[44.1 µM].
CN1CCC(OC2CCN(C(=O)c3ccc(Cl)cc3)CC2)CC1 was read as Pf Dd2 inh inactive.
CCOc1ccc(C(=O)Nc2ccc3ncnc(N4CCCCC4)c3c2)cc1 was read as Pf Dd2 inh inactive.
For COc1ccc(C)cc1NC(=O)N1CCC(OC2CCN(Cc3ccccc3)CC2)CC1 the results were Pf Dd2 inh 11µM*.
Screening Cc1cnc(C(=O)N[C@@H]2CN(Cc3ccccc3)C[C@H]2CO)cn1 returned Pf Dd2 inh -22%.
For COc1ccc(-c2noc([C@@H]3C[C@@H](O)CN3C3CCN(C)CC3)n2)cc1 the results were Pf Dd2 inh -30%[44.1 µM].
